The text below walks through data of PubChem BioAssay (NCI).

This is part of a sample that, as a whole, favours compounds with a hit. Of some 83,000 tested, about 20% had one in any assay.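 The test compound was applied at a single concentration to cells in 96-well plates for 48 hours, and percent growth was recorded.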 Values without a mark were called inactive. Active and inactive are the calls of the source. Rule for the calls: active = growth percent below 10; inactive = the rest.

In this test the test system is M14 melanoma. As to the kind of experiment: NCI-60 one-dose screen, 48 h (100 = growth as untreated, 0 = no growth, -100 = all killed). Conditions: 10 µM unless noted.
In the case of `N#C/C(=C\c1ccc(-c2ccc(Cl)c(Cl)c2)o1)c1nc(-c2ccco2)cs1`, the growth is 99.3%.
For the compound `CC(C)C1=C[C@@]23CC[C@@H]4[C@](C)(CCC[C@@]4(C)C(=O)N4CCCNCC4)[C@H]2C[C@@H]1[C@H]1C(=O)CCC(=O)[C@H]13`, the growth was 93%.
Consider `COc1ccc(CCNc2nc(SC)nc(-c3cccc([N+](=O)[O-])c3)c2C#N)cc1OC`, for which the growth was 93.1%.
For the compound `Cc1cc(NS(=O)(=O)c2ccc(-c3cnc(C4CC4)o3)cc2)ccc1Cl`, the growth was 4.78% (active).
As to `COc1ccc(-c2cc(C(=O)N=Nc3c(O)[nH]c4ccc(Br)cc34)no2)cc1`, the growth was 98.9%.
In the case of `CCCOc1cc2ccccc2cc1C(=O)Nc1nc(NC)c2c(ccc3nccc32)[nH]1` it was -75.7% (active); in that of `CCCCN(CCCC)CCCn1c(-c2ccccc2)ccc1-c1ccccc1`, 77.6%; in that of `Cc1nc2ccccc2n1C(=O)C[C@@H]1NC(=S)NC1=O`, 89.3%.
As for `N#CCCN=Nc1c(O)[nH]c2ccc([N+](=O)[O-])cc12`, the growth is 101%.
Take `Cc1cc(N2CCOCC2)nc(NCc2cc(Nc3ccnc4cc(Cl)ccc34)ccc2F)n1`: the growth was -83.7% (active).
In the case of `Nc1n[nH]c2ccc([C@@H]3Nc4cc5c(cc4[C@H]4C6CCC(C6)[C@@H]34)C(=O)NC5)cc12` (stereo partly drawn) it was 7.72% (active); in that of `c1ccc(-c2c(-c3ccccc3)[n+](Cc3ccc4ccccc4c3)c(-c3ccc(-c4nc5ccccc5s4)cc3)n2Cc2ccc3ccccc3c2)cc1`, -80.4% (active); in that of `C=CC(=O)Nc1cccc(-c2nc(SC)nc(NCc3ccccc3)c2C#N)c1`, 71.3%.
